Values joined by “and” are separate entries in the source; they are usually repeats but may differ in a detail not shown here. Equal entries are not always repeated. Unmarked numbers belong to inactive results. Results filed as inconclusive are left out. A call without a number means that no potency is given here. Active and inactive are the calls of the source. Calls follow the shape of the dose curve; as a rule, active = well fitted curve in the direction sought with a large enough effect; inconclusive = small, poorly fitted or top-dose-only effect, or another doubt; inactive = no such curve, though single readings can be large; an effect the other way counts as inactive or inconclusive.

The values below come from PubChem BioAssay (NCATS).

Test system in the first assay: not listed separately
Description: qHTS for Activators of Parkin Expression: LOPAC Validation Assay (FLuc Reporter) (AID 720573). Particulars: Cell line, PRKN promoter firefly luciferase reporter, vehicle wells = 0, positive control = 100%; series mostly up to 46.1 µM. In short, it runs like this:
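FLuc luminescence read-out from a neuronal line expressing a Parkin-promoter-driven coincidence reporter. Cells treated 24 h at 37 C, 5% CO2 with compounds at 7 concentrations; signal increase normalized to DMSO and positive control.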
For the compound `O=[N+]([O-])c1ccc(-c2nc(-c3ccc(F)cc3)c(-c3ccncc3)[nH]2)cc1`, the result was inactive.

In the case of `CC(C)N(CCC(=O)c1ccc2ccccc2c1)Cc1ccccc1`, the result was inactive.

With `Clc1ccc2c(c1)N=C(N1CCNCC1)c1ccccc1N2`, the compound was classed as inactive.

For the compound `COc1cccc2c1[C@@H]1CN(CCCCn3c(=O)[nH]c4c(sc5ncc(-c6ccccc6)nc54)c3=O)C[C@@H]1CO2`, the compound was classed as inactive.

The target in a further assay is T1, Hexokinase-4 (Homo sapiens) + Glucokinase regulatory protein (Homo sapiens) (UniProt P35557+Q14397). Description: qHTS assay for inhibitors of recombinant human GCK-GKRP interaction: Diaphorase-coupled assay (AID 743205). Particulars: G6PDH/diaphorase resorufin fluorescence; series mostly up to 57.5 µM. In short, it runs like this: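 Resorufin fluorescence (525/590 nm), read each minute over 30 min, reports GCK activity coupled via G6PDH and diaphorase. Reaction: 10 nM GST-GCK, 10 nM FLAG-GKRP, 5 mM glucose, 0.4 mM ATP, 0.15 mM NADP+, 0.1 mM resazurin.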
T1 sequence (P35557 whole entry, looked up): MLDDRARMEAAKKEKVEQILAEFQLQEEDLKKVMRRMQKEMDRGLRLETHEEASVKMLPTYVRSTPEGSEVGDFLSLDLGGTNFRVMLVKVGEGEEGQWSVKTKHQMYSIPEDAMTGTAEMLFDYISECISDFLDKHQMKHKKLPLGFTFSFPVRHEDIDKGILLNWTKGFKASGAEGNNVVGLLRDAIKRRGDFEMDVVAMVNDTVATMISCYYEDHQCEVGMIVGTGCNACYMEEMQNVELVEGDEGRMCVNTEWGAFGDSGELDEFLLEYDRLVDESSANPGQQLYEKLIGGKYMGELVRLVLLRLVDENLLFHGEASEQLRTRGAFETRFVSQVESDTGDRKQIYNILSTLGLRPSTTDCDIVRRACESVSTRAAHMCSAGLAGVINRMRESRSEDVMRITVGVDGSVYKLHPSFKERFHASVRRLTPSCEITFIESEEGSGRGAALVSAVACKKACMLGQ
T1 sequence (Q14397 whole entry, looked up): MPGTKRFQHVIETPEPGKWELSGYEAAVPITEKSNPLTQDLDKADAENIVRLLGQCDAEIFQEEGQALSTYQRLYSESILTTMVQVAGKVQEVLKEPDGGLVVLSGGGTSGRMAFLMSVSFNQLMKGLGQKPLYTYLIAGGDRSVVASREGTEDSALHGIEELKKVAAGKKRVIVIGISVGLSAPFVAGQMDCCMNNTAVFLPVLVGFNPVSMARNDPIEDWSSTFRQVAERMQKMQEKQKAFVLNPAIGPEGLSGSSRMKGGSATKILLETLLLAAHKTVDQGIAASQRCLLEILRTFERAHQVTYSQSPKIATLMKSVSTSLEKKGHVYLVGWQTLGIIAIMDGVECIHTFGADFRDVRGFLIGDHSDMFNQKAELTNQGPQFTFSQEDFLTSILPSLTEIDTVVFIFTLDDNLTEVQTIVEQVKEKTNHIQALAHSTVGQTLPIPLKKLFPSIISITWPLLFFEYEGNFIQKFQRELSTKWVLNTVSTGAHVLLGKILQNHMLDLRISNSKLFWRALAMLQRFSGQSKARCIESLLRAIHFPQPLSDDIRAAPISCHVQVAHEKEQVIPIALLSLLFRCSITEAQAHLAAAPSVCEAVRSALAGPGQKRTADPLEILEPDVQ
In general terms: In qHTS, concentration-response curves come from the screen itself.
With `O=[N+]([O-])c1ccc(-c2nc(-c3ccc(F)cc3)c(-c3ccncc3)[nH]2)cc1`, the result was inactive.

As to `CCN(CC)CCNC(=O)c1ccc(NS(C)(=O)=O)cc1`, the outcome was inactive.

As to `O=C1NC(=O)/C(=C/c2ccc3c(c2)OC(F)(F)O3)S1`, the outcome was inactive.

For the compound `CC(C)N(CCC(=O)c1ccc2ccccc2c1)Cc1ccccc1`, the result was inactive.

`Clc1ccc2c(c1)N=C(N1CCNCC1)c1ccccc1N2`: the outcome was inactive.

Regarding `COc1cccc2c1[C@@H]1CN(CCCCn3c(=O)[nH]c4c(sc5ncc(-c6ccccc6)nc54)c3=O)C[C@@H]1CO2`, the outcome was inactive.

A further assay has as its target T1, Hexokinase-4 (Homo sapiens) + Glucokinase regulatory protein (Homo sapiens). Description: qHTS assay for inhibitors of recombinant human GCK-GKRP interaction: ADP-Glo assay (AID 743206). Particulars: ADP-Glo luminescence, 60 min, 0% = vehicle-only wells with enzyme present; series mostly up to 76.9 µM. A digest of the protocol: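 GST-GCK and FLAG-GKRP (15 nM each in the dispensed mix, with 2 uM S6P) react with 0.4 mM ATP and 5 mM glucose (final) in Hepes pH 7.6 for 60 min at room temperature. ADP is measured by ADP-Glo luminescence.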
Regarding `O=[N+]([O-])c1ccc(-c2nc(-c3ccc(F)cc3)c(-c3ccncc3)[nH]2)cc1`, the outcome was inactive.

As to `CCN(CC)CCNC(=O)c1ccc(NS(C)(=O)=O)cc1`, the outcome was inactive.

For the compound `O=C1NC(=O)/C(=C/c2ccc3c(c2)OC(F)(F)O3)S1`, the outcome was inactive.

On to `CC(C)N(CCC(=O)c1ccc2ccccc2c1)Cc1ccccc1`, for which the outcome was inactive.

As to `Clc1ccc2c(c1)N=C(N1CCNCC1)c1ccccc1N2`, the outcome was inactive.

As for `COc1cccc2c1[C@@H]1CN(CCCCn3c(=O)[nH]c4c(sc5ncc(-c6ccccc6)nc54)c3=O)C[C@@H]1CO2`, the result was inactive.

For a further assay the target is unchanged. The assay can be described thus: qHTS assay for inhibitors of recombinant human GCK-GKRP interaction: HTRF assay (AID 743207). Particulars: recombinant GCK-GKRP HTRF binding, 60 min, with sorbitol-6-phosphate; series mostly up to 57.5 µM. In short, it runs like this:
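HTRF read-out (ex 320 nm; 615/665 nm emission) after 60 min RT equilibration of 5 nM GST-GCK, 5 nM FLAG-GKRP, 2 uM S6P, compound and anti-FLAG/anti-GST detection antibodies; signal normalized between DMSO wells with and without GCK.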
Turning to `O=[N+]([O-])c1ccc(-c2nc(-c3ccc(F)cc3)c(-c3ccncc3)[nH]2)cc1`, the result was inactive.

On to `CCN(CC)CCNC(=O)c1ccc(NS(C)(=O)=O)cc1`, for which the result was inactive.

Turning to `O=C1NC(=O)/C(=C/c2ccc3c(c2)OC(F)(F)O3)S1`, the outcome was inactive.

Turning to `CC(C)N(CCC(=O)c1ccc2ccccc2c1)Cc1ccccc1`, the result was inactive.

Regarding `Clc1ccc2c(c1)N=C(N1CCNCC1)c1ccccc1N2`, the outcome was inactive.

Regarding `COc1cccc2c1[C@@H]1CN(CCCCn3c(=O)[nH]c4c(sc5ncc(-c6ccccc6)nc54)c3=O)C[C@@H]1CO2`, the outcome was inactive.

Test system in the next assay: not listed separately
The assay can be described thus: qHTS Assay for Identifying Gametocytocidal Compounds (AID 743244). Also: potency is read from the fitted curve at half-maximal effect.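 As to max response: actives lower the fluorescent signal which means gametocytes are killed.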 To be noted: P. falciparum 3D7 stage III-V gametocytes, alamarBlue, 72 h; max response: stronger effect = lower value. A digest of the protocol:
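3D7 gametocytes, stages III–V, 20,000/well; cpd 72 h, 37 °C/5% CO2; + alamarBlue 24 h; fluor. Ex 525/Em 598.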
On to `CO/N=C(/C(=O)N[C@@H]1C(=O)N2C(C(=O)[O-])=C(C[n+]3ccn4ncccc43)CS[C@H]12)c1nsc(N)n1`, for which the max response is -9.85% and -19.4%.

Take `O=C(O)CCC(=O)OC[C@@H](NC(=O)C(Cl)Cl)[C@H](O)c1ccc([N+](=O)[O-])cc1`: the max response was -4.91%.

As to `CC(NCCC(c1ccccc1)c1ccccc1)c1ccccc1` (configuration not stated), the Potency was 12.6 µM (active).

With `CCN(CC)CCNC(=O)c1ccc(NS(C)(=O)=O)cc1`, the max response is -10.8%.

As to `CCN1CCN(c2cc(-c3ccc(F)cc3)c3c(n2)CCCCCC3)CC1`, the max response was 9.24%.

With `C1N2CN3CN1CN(C2)C3`, the max response is 2.07%.

In the case of `O=C(COCCOCCOCC(=O)Nc1c(I)cc(I)c(C(=O)O)c1I)Nc1c(I)cc(I)c(C(=O)O)c1I`, the max response was 31%.

With `CCOC(=O)O[C@]1(C(=O)OCCl)CC[C@H]2[C@@H]3CCC4=CC(=O)C=C[C@]4(C)[C@H]3[C@@H](O)C[C@@]21C`, the max response is -2.36%.

With `Nc1ccc2cc3ccc(N)cc3nc2c1`, the Potency was 12.6 µM (active).

Take `CCCCCCCCCCCCCCCCCCNC(=O)OC1CCN(C(=O)OC[C@H](COC(=O)N(Cc2cccc[n+]2CC)C(=O)c2ccccc2OC)OC)CC1`: the Potency is 15.8 µM (active).

Take `CC[C@@H]([C@H](C)O)n1ncn(-c2ccc(N3CCN(c4ccc(OC[C@@H]5CO[C@@](Cn6cncn6)(c6ccc(F)cc6F)C5)cc4)CC3)cc2)c1=O`: the max response was 13.4%.

As for `CC(=O)Nc1ccc(S(=O)(=O)Nc2cc(C)on2)cc1`, the max response was 3.06%.

On to `OCc1cccnc1`, for which the max response was -22.7%.

Turning to `CCCCNc1ccc(C(=O)OCCN(CC)CC)cc1`, the max response is -4.4%.

In the case of `CC(C)(c1ccc(O)cc1)c1ccc(O)cc1`, the max response was -6.17%.

As for `O=C(O)[C@@H](O)[C@H](O)[C@H](O)[C@@H](O)C(=O)O`, the max response is 9.57%.

Consider `CNC[C@H](O)[C@@H](O)[C@H](O)[C@H](O)CO`, for which the max response was 10.7%.

Consider `CC(COc1ccccc1)NN` (configuration not stated), for which the max response was -1.29%.

As for `O=C(O)CCCC[C@@H]1SC[C@@H]2NC(=O)N[C@@H]21`, the max response is -7.74%.

For the compound `CCCC(=O)O[C@]1(C(=O)CCl)[C@@H](C)C[C@H]2[C@@H]3CCC4=CC(=O)C=C[C@]4(C)[C@@]3(F)C(=O)C[C@@]21C`, the max response is 13.2%.
